The values that follow come from PubChem BioAssay AID1851 (National Center for Advancing Translational Sciences (NCATS), 2009).

Usually AC50 stands for the concentration at which the activity in the assay is half-maximal.

The structures appear in SMILES notation. Among all 16,000 compounds or so, about 4,000 (25%) were called active. Roughly 26% stayed inconclusive and do not appear here. Calls come from the whole dose curve; as a rule, active = well fitted curve in the direction sought with a large enough effect; inconclusive = small, poorly fitted or top-dose-only effect, or effect the other way; inactive = no such curve, though single readings can be large or run the other way. Not all results are given here.
% is set by controls: 0 for no effect and ±100 for the full control effect.

Chain of Cytochrome P450 2C9 (Homo sapiens) (P11712 whole entry, looked up): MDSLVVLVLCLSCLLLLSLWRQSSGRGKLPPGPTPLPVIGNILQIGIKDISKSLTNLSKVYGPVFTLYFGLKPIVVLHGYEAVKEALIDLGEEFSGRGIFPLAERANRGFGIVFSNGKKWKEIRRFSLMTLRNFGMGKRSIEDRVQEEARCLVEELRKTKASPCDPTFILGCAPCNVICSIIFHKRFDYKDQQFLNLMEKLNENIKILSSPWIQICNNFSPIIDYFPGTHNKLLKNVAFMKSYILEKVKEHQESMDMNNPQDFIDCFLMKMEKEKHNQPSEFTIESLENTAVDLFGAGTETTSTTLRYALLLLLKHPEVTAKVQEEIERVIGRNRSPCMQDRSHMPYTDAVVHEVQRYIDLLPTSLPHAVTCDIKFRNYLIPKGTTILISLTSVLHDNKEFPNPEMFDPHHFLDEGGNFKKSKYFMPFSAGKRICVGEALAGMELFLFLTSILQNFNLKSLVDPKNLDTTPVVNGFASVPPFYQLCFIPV

The assay has as its target Cytochrome P450 2C9 (Homo sapiens) (UniProt P11712). Nature of the assay: Cytochrome panel assay with activity outcomes. The settings on record: recombinant CYP, pro-luciferin dealkylation, luminescence, p450-cyp2c9; series mostly up to 57.1 µM.
With `NNC(=O)CNc1cccc(Br)c1`, the activity, negative = inhibition is 1.94% [at 11.4 µM] (inactive).

On to `NCCNS(=O)(=O)c1ccc(N)cc1`, for which the activity, negative = inhibition was -0.285% [at 11.4 µM] (inactive). As for `O=C(c1cnccn1)N1CCC[C@@]2(CCN(Cc3ccncc3)C2)C1`, the AC50 was 10 µM (active).

With `Cc1cccc(CNc2ncncc2-c2ccc3c(c2)OCO3)c1`, the activity, negative = inhibition is -20.1% [at 2.29 µM] (inactive). For the molecule `O=C1CC2(CCCC2)CC(=O)N1CCCCNC[C@H]1COc2ccccc2O1`, the AC50 result is “inactive”. On to `O=C(NNC(=O)c1ccncc1)c1ccncc1`, for which the activity, negative = inhibition was 0.511% [at 11.4 µM] (inactive).

In the case of `COc1cccc2c1C(=O)c1c(O)c3c(c(O)c1C2=O)C[C@@](O)(C(=O)CO)C[C@H]3O[C@H]1C[C@@H](N)[C@H](O)[C@@H](C)O1.[W]`, the activity, negative = inhibition is 3.88% [at 11.4 µM] (inactive). Take `O=C(Oc1ccccc1)N1CCC2(CC1)CN(c1ccccc1)C2`: the AC50 result is “inactive”. `Cc1ccc(Oc2nc(-c3ccccc3)ncc2S(C)(=O)=O)cc1`: the AC50 was 2.51 µM (active). Still for that read-out and setting: in the case of `COc1ccccc1CN1CCC2(CC1)CCN(S(C)(=O)=O)CC2` it was “inactive”. Take `Nc1c2c(nc3ccccc13)CCCC2`: the AC50 result was “inactive”. As for `C/C(=N\NC(=O)c1cccc(Cl)c1)c1cccc(NC(=O)C(C)C)c1`, the AC50 result is “inactive”. Still for that read-out and setting: as for `Cc1ccc(NC2c3ncccc3C(=O)N2Cc2ccc(F)cc2)cc1` (configuration not stated), the figure is 15.8 µM (active); as for `Clc1ccc2c(c1)C=Nc1c(NCc3ccccc3)ncnc1O2`, “inactive”. For the molecule `CS(=O)(=O)Nc1ccc(S(=O)(=O)N2CCOCC2)cc1`, the AC50 entry is “inactive”. On to `O/N=C/c1cc(Cl)ccc1OCc1cccc2ccccc12`, for which the AC50 is 7.08 µM (active). On to `O=C(NCCCn1ccnc1)c1ccc(Br)c(S(=O)(=O)N2CCOCC2)c1`, for which the AC50 is 0.708 µM (active). For the molecule `C/C(CCc1ccc2c(c1)OCO2)=N\N=C1\NC(=O)CC(C(=O)Nc2ccccc2)S1` (configuration not stated), the AC50 is 7.94 µM (active). Consider `O=c1c(-c2cc(F)cc(F)c2)nc2cnc(N3CCNCC3)nc2n1C1CC1`, for which the AC50 was 0.158 µM (active).

For `CN1CCN(CCCN2c3ccccc3Sc3ccc(S(=O)(=O)N(C)C)cc32)CC1`, the activity, negative = inhibition is 1.24% [at 25.6 µM] (inactive). For the molecule `Cn1cc(-c2nc3cncnc3n(C3CC3)c2=O)c2ccccc21`, the AC50 result was “inactive”. Consider `FC(F)(F)c1nc(N2CCCC2)ncc1-c1nnnn1-c1ccccc1`, for which the AC50 is 6.31 µM (active).

Regarding `Cc1cc(CSc2ccccc2)ccc1NC(=O)COc1ccccc1`, the AC50 entry was “inactive”.

Regarding `O=[N+]([O-])c1ccc(-c2cnc(SCc3ccccc3Cl)[nH]2)cc1`, the AC50 was 3.98 µM (active). Take `COCCNc1ncnc2ccc(-c3ccccc3OC)cc12`: the activity, negative = inhibition is 16.9% [at 2.29 µM] (inactive). On the same count and under the same terms, as for `COC(=O)C/C=C\[C@@H](C)[C@@H](/C=N\OC[C@@H](O)COCc1ccco1)OC`, the figure is -26.7% [at 11.4 µM] (inactive). As to `CCSC1=C(C#N)C2(CCCCC2)C(C#N)=C(N)N1`, the AC50 is 2.82 µM (active).

On to `CN1C2C=C(N(CCc3c[nH]c4ccccc34)C(=O)c3ccc(Cl)cc3)CC1CC2` (configuration not stated), for which the AC50 was 1.78 µM (active). Same read-out and setting: in the case of `COc1cccc(OC)c1OCCNC[C@@H]1COc2ccccc2O1` it was “inactive”; in that of `CCc1ccc(N(C(=O)c2ccoc2C)C(C(=O)NC2CCCC2)c2ccc(OC)cc2)cc1` (configuration not stated), 28.2 µM (active). On to `CCOC(=O)N1CCN(C(=O)c2cccn3c(=O)c4cc(Cl)ccc4nc23)CC1`, for which the AC50 is 8.91 µM (active). As to `Cc1cc(C)c(C#N)c(SCc2cc3c(cc2Cl)OCO3)n1`, the AC50 is 3.16 µM (active). Consider `CCC(C)N1C(=O)S/C(=C/c2ccc(Sc3nc4ccccc4[nH]3)o2)C1=O` (configuration not stated), for which the AC50 was 1.26 µM (active). As for `CN(C)S(=O)(=O)Oc1cccc(C(=O)Nc2ccccc2Cl)c1`, the AC50 was 5.01 µM (active). The same measure, in the same setting: as for `Cc1nc(SCC(=O)c2ccc(Cl)s2)c2oc3ccccc3c2n1`, the figure is 0.447 µM (active); as for `CCOC(=O)CSc1nnc(Cc2cc(=O)[nH]c(=O)[nH]2)n1-c1cccc(OC)c1`, “inactive”. The same measure, in the same setting: in the case of `O=C(O)CP(=O)(O)O` it was “inactive”. As to `N[C@@H](Cn1cc(F)c(=O)[nH]c1=O)C(=O)O`, the AC50 result was “inactive”. Consider `N#CCCn1c(=O)c(CCc2ccccc2)nc2cnc(Nc3ccccc3)nc21`, for which the AC50 result was “inactive”. Consider `COC(=O)c1cc(OC)c(OC)cc1NC(=S)N1CCCCC1`, for which the AC50 entry was “inactive”. `C=CCC(NCc1ccco1)c1ccc(OC)cc1` (configuration not stated): the AC50 entry is “inactive”. Consider `COC(=O)c1cc(C#N)c(Oc2ccc(OC)cc2)nc1C`, for which the AC50 was 14.1 µM (active).

In the case of `CC[C@@H](c1ccccc1)n1c(=O)n2n(c1=O)[C@H]1[C@H](O)[C@H]3O[C@@H]3/C(=N/OCc3ccccc3)[C@@H]1CC2`, the activity, negative = inhibition was -21.9% [at 11.4 µM] (inactive).

Turning to `C=CC[C@@H]1C=C[C@H](O/N=C(\C)CCN2CCc3nc(CC)c(CC)cc3C2)[C@H](CO)O1`, the activity, negative = inhibition was -6.8% [at 11.4 µM] (inactive). Regarding `c1ccc(CCNc2ccccn2)nc1`, the activity, negative = inhibition was -7.63% [at 11.4 µM] (inactive). For `CCOC(=O)Cn1nc(C)n(-c2ccc(C)cc2)c1=O`, the AC50 result was “inactive”. As to `CS(=O)(=O)N1CCC[C@@]2(CCN(C(=O)Nc3cccc(C#N)c3)C2)C1`, the AC50 result is “inactive”. Same read-out and setting: in the case of `Cc1nc(-c2cccc(NC(=O)c3cc4cc(Br)ccc4oc3=O)c2)cs1` it was “inactive”. Take `S=C(S)NCCCn1ccnc1`: the AC50 was 2 µM (active). Turning to `CN1CCN(c2ncncc2-c2ccccc2Cl)CC1`, the activity, negative = inhibition was -9.71% [at 2.29 µM] (inactive). In the case of `COc1ccc(/C=N/NC(=O)c2ccccc2)cc1CN1CCN(c2ccc(F)cc2)CC1`, the AC50 was 11.2 µM (active). On to `Cc1[nH]c2c(C)ccc(C)c2c1CC(=O)O`, for which the activity, negative = inhibition was -16.5% [at 11.4 µM] (inactive). With `O=c1c(-c2ccccc2)c(O)c2cccc3c2n1CCC3`, the AC50 entry is “inactive”. Take `O=C(Nc1cccc(Cl)c1)N1CCN2C(=O)c3ccccc3C12c1ccccc1` (configuration not stated): the concentration at half-maximal activity (AC50) was 2.51 µM (active). As to `C=CCNCCCCOc1c(Cl)cc(C)cc1Br`, the AC50 result was “inactive”.

With `CCOc1cc2[nH]c(=S)n(CCC(=O)N3CCc4ccccc4C3)c(=O)c2cc1OCC`, the AC50 is 17.8 µM (active). On to `c1ccc2c(c1)nnn2CN1CCOCC1`, for which the activity, negative = inhibition was 15.8% [at 11.4 µM] (inactive). Take `COc1cc(/C=C/C(=O)Nc2ccccc2C(F)(F)F)cc(OC)c1OC`: the AC50 result was “inactive”. As to `Cc1ccc2nc(/C(C#N)=C\c3ccc(OC(=O)c4cccs4)cc3)[nH]c2c1`, the AC50 is 2 µM (active).

Turning to `COC(=O)[C@@]1(Cc2ccc(F)cc2)[C@H]2c3cc(C(=O)N4CCCC4)n(Cc4ccccn4)c3C[C@H]2CN1C(=O)c1ccccc1`, the AC50 was 2 µM (active). As for `Cc1c(NC(=O)C23CC4CC(CC(C)(C4)C2)C3)c(=O)n(-c2ccccc2)n1C`, the AC50 result was “inactive”.

`N=C(N)SCc1nc2ccccc2c(=O)n1-c1ccccc1Cl`: the AC50 was 3.16 µM (active).

For the molecule `CC1CN(C(=S)NC(=O)c2ccc([N+](=O)[O-])cc2)CC(C)O1` (configuration not stated), the AC50 entry was “inactive”. In the case of `Oc1cc(O)c2c(c1)O[C@H](c1ccc(O)c(O)c1)[C@@H](O)[C@@H]2c1c(O)cc(O)c2c1O[C@@H](c1ccc(O)c(O)c1)[C@H](O)C2`, the activity, negative = inhibition was -22.1% [at 11.4 µM] (inactive). For `O=C(c1csnn1)N1CCC2(CC1)CCN(c1ccccc1)CC2`, the AC50 result was “inactive”. With `CCc1nc2cc(CC(=O)O)ccc2o1`, the AC50 result is “inactive”.

For the molecule `Cc1oc(-c2cccs2)[n+]([O-])c1C`, the AC50 result is “inactive”.

Regarding `CCOC(=O)c1ccc(S(=O)(=O)Nc2ccc3cn[nH]c3c2)cc1`, the AC50 was 0.794 µM (active). As for `CCNc1ncc2nc(-c3cn(C)c4ccccc34)c(=O)n(Cc3cccs3)c2n1`, the AC50 was 20 µM (active). Regarding `CCc1ccc(N2CC(C(=O)NC3=NCCS3)CC2=O)cc1` (configuration not stated), the AC50 was 12.6 µM (active). On to `Cc1ccccc1OCCNc1ccc(C(F)(F)F)cc1[N+](=O)[O-]`, for which the AC50 was 3.55 µM (active). Take `C=CC(=O)NC(NC(=O)C=C)c1ccc(Br)cc1`: the AC50 result was “inactive”. Turning to `CC(=O)OCC(=O)[C@@]1(OC(C)=O)[C@H](C)C[C@H]2[C@@H]3C[C@H](F)C4=CC(=O)C=C[C@@]4(C)[C@]3(F)[C@H](O)C[C@@]21C`, the AC50 result is “inactive”. With `COC(=O)[C@@]1(Cc2ccc(F)cc2)[C@H]2c3cc(C(=O)N4CCCC4)n(Cc4c(CO)[nH]cc(C)c4=O)c3C[C@H]2CN1C(=O)c1ccccc1`, the AC50 is 10 µM (active). With `O=c1cnc2cnc(Oc3cccc(Cl)c3)nc2n1C1CC1`, the AC50 was 6.31 µM (active).

On to `O=C(Nc1ccc2ccccc2c1)c1onc2c1CCCC2`, for which the AC50 entry was “inactive”. `Cc1ccccc1Cn1nc(C)c(NC(=O)c2sc3ccccc3c2Cl)c1C`: the AC50 was 7.08 µM (active). Turning to `O=C(c1cnccn1)N1CCC2(CC1)CN(c1cccc(-c3ccccc3)c1)C2`, the AC50 entry was “inactive”.

On to `CCCC[P+](CCCC)(CCCC)Cc1ccc(NC(=O)[C@@H](Cc2ccc3ccccc3c2)NC(=NC2CCCCC2)NC2CCCCC2)cc1`, for which the AC50 result was “inactive”.

As for `CCc1c(C(C)O)oc2ccc3c(C)cc(=O)oc3c12` (configuration not stated), the AC50 was 7.94 µM (active). Turning to `COc1ccc(C(C(=O)NC2CCCCC2)N(C(=O)c2sc(C)nc2C)c2ccc(C(C)=O)cc2)cc1` (configuration not stated), the AC50 entry was “inactive”. The same measure, in the same setting: in the case of `CNCC[C@@H](Oc1ccccc1C)c1ccccc1` it was “inactive”; in that of `CC(CO)Nc1nc(SCc2ccccc2)nc2sc3c(c12)CCC3` (configuration not stated), 4.47 µM (active); in that of `CO/N=C(\C(=O)N[C@@H]1C(=O)N2C(C(=O)O)=C(COC(N)=O)CS[C@@H]12)c1ccco1`, “inactive”. For the molecule `O=C(O)CN1CCN(Cc2ccc(F)cc2Cl)C1=O`, the AC50 was 0.316 µM (active). For the molecule `COc1ccc(C(=O)N2CCC3(CCN(C(=O)Nc4cccc(F)c4)CC3)CC2)cc1`, the AC50 result was “inactive”. With `COC(=O)[C@@]1(Cc2ccccc2)[C@H]2c3cc(C(=O)N4CCCC4)[nH]c3C[C@H]2CN1C(=O)c1ccccc1`, the AC50 is 0.794 µM (active). As to `c1ccc2cc(C3=NCCN3)ncc2c1`, the AC50 entry is “inactive”. The same measure, in the same setting: as for `CC1CCc2cc(F)ccc2N1C(=O)CSc1nnc2c(n1)[nH]c1ccc(F)cc12` (configuration not stated), the figure is 1.78 µM (active). Take `O=C(NC[C@@H](O)CO)c1c(I)c(C(=O)NC[C@@H](O)CO)c(I)c(N(CCO)C(=O)CO)c1I`: the activity, negative = inhibition was 16.1% [at 25.6 µM] (inactive). With `NC[C@@H]1O[C@H](O[C@@H]2[C@H](O[C@@H]3O[C@H](CO)[C@@H](COC[C@H]4O[C@@H](CN)[C@@H](O)[C@@H](O)[C@@H]4N)[C@@H]3O)[C@@H](O)[C@@H](N)C[C@H]2N)[C@@H](N)[C@H](O)[C@@H]1O`, the AC50 entry was “inactive”. For the molecule `COC(=O)c1c(-c2ccc3ccccc3c2)csc1NC(=O)Cc1ccc(OC)c(OC)c1`, the AC50 was 0.447 µM (active). For the molecule `CN1CCN(Cc2nc3cccc4c3c([n+]2[O-])-c2ccccc2-4)CC1`, the activity, negative = inhibition is -11.8% [at 11.4 µM] (inactive). With `Cc1ccccc1NC(=S)NN1CCN(C)CC1`, the AC50 entry is “inactive”. Turning to `CS(=O)(=O)N(CC(=O)Nc1cccc(F)c1)c1cccc([N+](=O)[O-])c1`, the AC50 was 3.55 µM (active). Still for that read-out and setting: in the case of `S=C(S)N1CCCC1` it was 2 µM (active); in that of `CC(=O)N1CCC[C@@]2(CCN(c3ccncc3)C2)C1`, “inactive”.
